T cruzi growth-1 = blocks T. cruzi growth in NIH3T3 culture; 77,000 compounds, 5.9% hits; AID 624255; T. cruzi beta-gal in NIH3T3, GalScreen luminescence, 90 h; inhibition, % at 8.34 µM;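 active = mean inhibition above about 93%, with at least 55% of replicates each passing it, limit read from the data, passing the limit was not always enough; inconclusive = only one of those two conditions holds; inactive = neither condition holds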
C diff growth = C. difficile growth inhibition. Clostridium difficile clinical isolate growth, OD600, 24 h; active compounds read low. growth activity, negative = inhibition, % at 16 µg/mL (by protocol). 86,000 compounds, 0.25% hits;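 active = mean growth activity at or below -80% and every replicate also at or below -80%; inconclusive = mean at or below -80% but some replicate above -80%; inactive = mean growth activity above -80%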;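 note: 0% = DMSO wells and -100% = levofloxacin 16 µg/mL wells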
T cruzi growth-2 = Trypanosoma cruzi proliferation inhibition. shares compounds with T cruzi growth-1. T. cruzi beta-gal in NIH3T3, GalScreen luminescence, 90 h. inhibition, % at 8.35 µM. 5,600 compounds, 72% hits. AID 651739;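 active = mean replicate inhibition above about 95% and at least 55% of replicates individually reaching it, limit read from the data; inconclusive = only one of the two criteria is met; inactive = neither criterion is met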
T cruzi growth-3 = blocks T. cruzi growth in NIH3T3 host cells. shares compounds with T cruzi growth-1. T. cruzi beta-gal in NIH3T3, GalScreen luminescence, 90 h. inhibition, % at 2.09 µM. 5,600 compounds, 21% hits. AID 651740;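 active = mean inhibition above about 95%, with at least 55% of replicates also reaching it, limit read from the data; inconclusive = meets just one of the two conditions; inactive = meets neither condition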;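 note: plate controls were neutral control median for no effect and positive control median for full effect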
3T3 cytotox = cytotoxicity in mouse NIH/3T3 fibroblasts. 5,600 compounds, 14% hits. NIH/3T3 viability, CellTiter-Glo ATP luminescence, 90 h. cytotoxicity (signal decrease), % at 8.35 µM. shares compounds with T cruzi growth-1;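 active = mean signal decrease across replicates above about 35% based on untreated-well scatter, with enough replicates individually passing, limit read from the data; inconclusive = no rule stated though some were filed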;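 note: 0% = median of neutral control wells and 100% = median of positive control wells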
3T3 cytotox 2 = NIH/3T3 (mouse) viability loss; NIH/3T3 viability, CellTiter-Glo ATP luminescence, 90 h; inhibition, % at 24.9 µM; 5,600 compounds, 56% hits; shares compounds with T cruzi growth-1;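 active = mean loss of cell viability signal at or above a set limit, and enough replicates individually reaching it; inconclusive = meets only the mean limit or only the replicate share; inactive = meets neither condition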;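 note: 0% = median of neutral control wells and 100% = median of positive control wells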
* marks the source's active call; other numbers are inactive results; ? = inconclusive; . = no result shown. The entries come from a sample that favours hits as a whole.

SMILES | T cruzi growth-1 | C diff growth | T cruzi growth-2 | T cruzi growth-3 | 3T3 cytotox | 3T3 cytotox 2
COc1ccc(C#Cc2ccc([C@H]3[C@H](CO)N4CCCCN(C(=O)c5ccncc5)C[C@@H]34)cc2)cc1 | 116* | 39 | 114* | 70 | 28 | 97*
CC(=O)NC[C@@H]1[C@@H](c2ccc(C3=CCCCC3)cc2)[C@@H](CO)N1C(=O)NC(C)C | 57 | -10 | . | . | . | .
COc1cccc(S(=O)(=O)Nc2ccc3c(c2)OC[C@H](C)N(Cc2ccccc2F)C[C@H](C)[C@@H](OC)CN(C)C3=O)c1 | . | -6 | . | . | . | .
C[C@H]1CN([C@@H](C)CO)S(=O)(=O)c2ccc(C3=CCCCC3)cc2O[C@H]1CN(C)C(=O)c1ccc(F)cc1 | 111 | 4 | . | . | . | .
C[C@@H]1CN([C@H](C)CO)C(=O)c2cc(-c3cccc(C#N)c3)cnc2O[C@@H]1CN(C)Cc1ccncc1 | 45 | 4 | . | . | . | .
CC(C)(C)[S@](=O)N1Cc2cc(C(=O)N3CCCCC3)nc(-c3cccc(-c4ccc(F)cc4)c3)c2[C@@H]1CCO | 78 | . | . | . | . | .
O=C(Nc1ccc(F)cc1)N1CCCCN2[C@@H](CO)[C@H](c3ccc(C#CC4CC4)cc3)[C@@H]2C1 | 53 | 43 | . | . | . | .
COc1ccc(S(=O)(=O)Nc2ccc3c(c2)C(=O)N([C@@H](C)CO)C[C@H](C)[C@@H](CN(C)C(=O)Nc2cccc4ccccc24)OCCCC[C@H](C)O3)cc1 | 69 | 3 | . | . | . | .
C[C@@H]1CN([C@@H](C)CO)S(=O)(=O)c2ccc(C3=CCCC3)cc2O[C@H]1CN(C)C(=O)Nc1ccc2c(c1)OCO2 | 112* | -7 | 106* | 17 | 10 | 61*
Cc1ccc(S(=O)(=O)N2CC[C@@H]3[C@@H](CO)Nc4ccc(-c5cccc(C(=O)N(C)C)c5)cc4[C@@H]32)cc1 | 23 | -5 | . | . | . | .
O=C(NC[C@@H]1N[C@@H](CO)[C@H]1c1ccc(-c2ccccc2F)cc1)c1ccccc1 | 109* | 27 | 107* | 34 | 5 | 104*
N#C[C@H]1[C@@H](c2ccc(C#Cc3cccc(F)c3)cc2)[C@H](CO)N1C(=O)C1CCC1 | 100* | -15 | 96* | 105* | 20 | 103*
CN(C)C(=O)c1cccc(-c2ccc3c(c2)[C@H]2[C@H](CCN2C(=O)C2CCOCC2)[C@H](CO)N3)c1 | 92 | 5 | . | . | . | .
Cc1cccc(-c2ccc([C@@H]3[C@H](CO)N4CCCCN(S(=O)(=O)c5cccs5)C[C@@H]34)cc2)c1 | 103* | 40 | 106* | 64 | 47* | 102*
C[C@H](CO)N1C[C@H](C)[C@H](CN(C)S(=O)(=O)c2cccs2)Oc2ncc(C#Cc3ccc(F)cc3)cc2C1=O | 112* | 1 | 106* | 78 | 23 | 22
CCCNC(=O)Nc1ccc2c(c1)OC[C@@H](C)N(Cc1ccccc1)C[C@@H](C)[C@H](OC)CN(C)C2=O | 44 | -2 | . | . | . | .
CO[C@H](CN(C)S(=O)(=O)c1ccc(Cl)cc1)[C@@H](C)CN([C@H](C)CO)S(=O)(=O)c1cccc(Cl)c1 | 76 | . | . | . | . | .
C[C@H](CO)N1C[C@H](C)[C@H](CN(C)Cc2ccccc2)OCc2ccccc2-c2ccccc2C1=O | 32 | . | . | . | . | .
COc1ccccc1-c1ccc([C@H]2[C@H]3CN(C(=O)NC4CCCC4)CCCCN3[C@H]2CO)cc1 | 69 | 3 | . | . | . | .
Cc1cc(C(=O)Nc2ccc3c(c2)C(=O)N(C)[C@@H]2CC[C@H](CC(=O)NCc4ccc(-c5ccccc5)cc4)O[C@H]2CO3)no1 | 85 | -19 | . | . | . | .
CO[C@@H]1CN(C)C(=O)c2cc(NC(=O)Nc3ccc(Cl)cc3)ccc2OC[C@H](C)NC[C@H]1C | -48 | 0 | . | . | . | .
Cc1noc(C)c1NC(=O)Nc1cccc2c1O[C@H](CN(C)S(=O)(=O)c1ccccc1)[C@@H](C)CN([C@@H](C)CO)C2=O | -1 | . | . | . | . | .
C[C@H](CO)N1C[C@H](C)[C@H](CN(C)C(=O)Nc2ccccc2)Oc2ncc(C#Cc3cccc(F)c3)cc2C1=O | 35 | 25 | . | . | . | .
C[C@H]1CN([C@@H](C)CO)C(=O)c2cc(C#Cc3cccc(F)c3)cnc2O[C@H]1CN(C)C(=O)c1ccccc1F | 80 | 9 | . | . | . | .
O=C(C[C@@H]1C=C[C@@H](NC(=O)Nc2cc(F)ccc2F)[C@H](CO)O1)NCc1ccc2c(c1)OCO2 | 49 | -1 | . | . | . | .
SMILES | T cruzi growth-1 | C diff growth | T cruzi growth-2 | T cruzi growth-3 | 3T3 cytotox | 3T3 cytotox 2
O=C(Nc1ccccc1F)N1C[C@@H]2[C@H](c3ccccc31)[C@H](CO)N2C(=O)C1CCOCC1 | 107* | -1 | -60 | -16 | -7 | -15
Cc1ccc(S(=O)(=O)Nc2ccc3c(c2)C(=O)N([C@H](C)CO)C[C@@H](C)[C@H](CN(C)C(=O)NC(C)C)O3)cc1 | -13 | -4 | . | . | . | .
C[C@@H]1CCCCO[C@@H](CN(C)CC2CCCCC2)[C@@H](C)CN([C@H](C)CO)C(=O)c2cc(NC(=O)Nc3ccc(C(F)(F)F)cc3)ccc2O1 | 102 | -10 | . | . | . | .
C[C@H](CO)N1C[C@H](C)[C@H](CN(C)C(=O)Nc2ccc(C(F)(F)F)cc2)OCCCC[C@H](C)Oc2ccc(NS(=O)(=O)c3ccccc3)cc2C1=O | ? | 7 | 90 | 103* | -10 | -1
O=C(C[C@H]1CC[C@@H]2[C@H](COC[C@H](O)CN2Cc2cccc(C(F)(F)F)c2)O1)NCc1ccccc1 | 37 | 8 | . | . | . | .
O=C(C[C@H]1CC[C@H]2[C@@H](COC[C@H](O)CN2Cc2cc(F)ccc2F)O1)N1CCc2ccccc2C1 | 98* | -4 | 79 | 0 | -8 | 16
COc1cccc(-c2ccc3n(c2=O)C[C@@H]2[C@@H](CO)[C@H](C(=O)NCC4CC4)N(C)[C@H]32)c1 | 50 | 5 | . | . | . | .
C[C@@H]1CCCCO[C@H](CN(C)C(=O)Nc2cccc3ccccc23)[C@@H](C)CN([C@@H](C)CO)C(=O)c2cc(NC(=O)c3ccccc3)ccc2O1 | ? | 4 | 107* | 84 | 26 | 36*
C[C@@H]1CN([C@H](C)CO)C(=O)c2cc(-c3ccc(F)cc3)cnc2O[C@@H]1CN(C)C(=O)c1ccc(F)cc1 | 1 | 2 | . | . | . | .
C[C@@H]1CCCCO[C@H](CN(C)Cc2ccc3c(c2)OCO3)[C@H](C)CN([C@H](C)CO)C(=O)c2cc(NC(=O)Nc3ccc(C(F)(F)F)cc3)ccc2O1 | ? | -10 | 96* | 116* | ? | 95*
CC(C)CC#Cc1ccc2c(c1)O[C@H](CN(C)CC1CCOCC1)[C@H](C)CN([C@H](C)CO)S2(=O)=O | ? | 5 | 108* | 85 | 22 | 105*
COc1cccc(NC(=O)N(C)C[C@H]2Oc3cc(-c4ccccc4OC)ccc3S(=O)(=O)N([C@H](C)CO)C[C@@H]2C)c1 | . | -1 | . | . | . | .
OC[C@@H]1[C@H](c2ccc(/C=C/c3ccccc3)cc2)[C@@H]2CN(Cc3ccncc3)CCCCN12 | 121* | -3 | 107* | ? | ? | 104*
N#C[C@@H]1[C@@H](c2ccc(C3=CCCCC3)cc2)[C@@H](CO)N1S(=O)(=O)c1ccccc1 | 96* | 9 | 102* | 56 | 55* | 60*
